# Assay results from PubChem BioAssay (NCATS).
# Results filed as inconclusive are left out. Unmarked numbers belong to inactive results. Activity calls are given as the source filed them. Calls come from the whole dose curve; as a rule, active = well fitted cell-killing curve with a large enough effect; inconclusive = small, poorly fitted or top-dose-only effect; inactive = flat fitted curve, though single readings scatter.
# Assay: Cell Viability - LYMP2-025 (AID 976);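 for activity change, negative = cytotoxicity: plate controls were DMSO only for no effect and tetraoctylammonium bromide control for full effect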
# Settings: LYMP2-025 lymphoblastoid cell viability; series mostly up to 92.2 µM; activity change, negative = cytotoxicity: at the top concentration
# Method in brief: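 Human lymphoblastoid LYMP2-025 cells (2500/well) were pre-incubated 5 hr at 37 C, then treated with compounds for 24 hr at 37 C in complete medium. Viability was read as intracellular ATP by CellTiter-Glo luminescence; AC50 from Hill fits.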
# Potency is the fitted concentration of half-maximal effect.
SMILES,"activity change, negative = cytotoxicity [%]",Potency
Oc1ccc2cc(SSc3ccc4cc(O)ccc4c3)ccc2c1,-44,
Nc1ccc2cc3ccccc3cc2c1,-15.4,
CN(C)c1ccc(C2(c3ccc(N(C)C)cc3)OC(=O)c3cc(N(C)C)ccc32)cc1,0.293,
Cc1cc(Nc2ccc(O)cc2)ccc1N,,50.1 µM (active)
CO[C@H]1/C=C/O[C@@]2(C)Oc3c(C)c(O)c4c(O)c(c5c(c4c3C2=O)NC2(CCN(CC(C)C)CC2)N=5)=NC(=O)/C(C)=C\C=C\[C@H](C)[C@H](O)[C@@H](C)[C@@H](O)[C@@H](C)[C@H](OC(C)=O)[C@@H]1C,-24.7,
Cc1cc(O)c(C(C)(C)C)cc1Sc1cc(C(C)(C)C)c(O)cc1C,,39.8 µM (active)
C=C(C)c1ccccc1,-0.774,
C=CC(=O)OCCOCCOC(=O)C=C,,31.6 µM (active)
C/C=C1\C(=O)C[C@H]2[C@@H]3CCC4=CC(=O)CC[C@]4(C)[C@H]3CC[C@]12C,-8.02,
O=C1OC(O)C(C(Cl)Cl)=C1Cl (stereo not drawn),,31.6 µM (active)
CNc1ccc(O)cc1,,10 µM (active)
CC(=O)Nc1ccc(C(=O)CCl)cc1,,10 µM (active)
CCC(C)Nc1ccc(NC(C)CC)cc1 (stereo not drawn),,7.94 µM (active)
O=C=Nc1ccc(Cc2ccc(N=C=O)cc2)cc1,-3.44,
c1ccc2c(c1)ccc1cc3c(ccc4ccccc43)cc12,-13.7,
c1ccc2c(c1)-c1cccc3c1c-2cc1ccccc13,-12.2,
O=[N+]([O-])c1cc([N+](=O)[O-])c2ccc(S(=O)(=O)O)cc2c1O,-1.28,
O=Cc1ccc(Cl)c(Cl)c1,1.66,
